Results on 35 molecules are retold here after PubChem BioAssay (NCATS).

Results filed as inconclusive are left out. The source made the active and inactive calls. The call rests on the fitted dose curve; in most records, active means well fitted inhibition curve with a large enough effect; inconclusive means small, poorly fitted or top-dose-only effect; inactive means no such curve, though single readings can be large or run the other way.
On the % scale 0 is the no-effect control and ±100 the full control effect.

The experiment in a line: Primary qHTS for small molecule stabilizers of the endoplasmic reticulum resident proteome: Secreted ER Calcium Modulated Protein (SERCaMP) assay (AID 1508630). The conditions noted are these: SH-SY5Y GLuc-SERCaMP (Gaussia luciferase released on ER calcium loss) secretion, thapsigargin, luminescence; series mostly up to 38.4 µM; activity change, negative = inhibition: at the top concentration. The essentials:
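The SH-SY5Y reporter protocol was run at 3 concentrations up to 38.3 uM (primary) or 11 concentrations (follow-up): 16 h compound, 100 nM thapsigargin for 4 h, then extracellular luciferase luminescence.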
(In general: qHTS replaces the single test concentration by a dilution series.)
In the case of `CC(=O)Oc1ccc2c(c1)CC[C@@H]1[C@@H]2CC[C@]2(C)[C@@H](O)CC[C@@H]12`, the “activity change, negative = inhibition” value was 5.62% (inactive).
`C#C[C@]1(O)CC[C@H]2[C@@H]3CCC4=CC(=O)CC[C@@H]4[C@H]3CC[C@@]21C`: the “activity change, negative = inhibition” value was 22.8% (inactive).
In the case of `O=C1c2ccccc2C(=O)C1c1ccccc1`, the “activity change, negative = inhibition” value was -23.3% (inactive).
With `CN1C(CCl)Nc2cc(Cl)c(S(N)(=O)=O)cc2S1(=O)=O` (stereo not given), the “activity change, negative = inhibition” value was -19.2% (inactive).
The same measure, in the same setting: the same measure for `C[C@]12CC[C@H]3[C@@H](CCC4=CC(=O)CC[C@@]43C)[C@@H]1CC[C@@H]2C(=O)CO`: 3.21% (inactive).
For `CCCCOc1ccc(C(=O)CCN2CCCCC2)cc1`, the “activity change, negative = inhibition” value is 5.72% (inactive).
Turning to `COC1=CC(=O)C[C@@H](C)[C@]12Oc1c(Cl)c(OC)cc(OC)c1C2=O`, the “activity change, negative = inhibition” value was 45.7% (inactive).
With `CCN(CC)CCNC(=O)COc1ccc(Cl)cc1`, the “activity change, negative = inhibition” value was -3.31% (inactive).
On to `CC(=O)OCC(=O)[C@@]12N=C(C)O[C@@H]1C[C@H]1[C@@H]3CCC4=CC(=O)C=C[C@]4(C)[C@H]3[C@@H](O)C[C@@]12C`, for which the “activity change, negative = inhibition” value was 42.4% (inactive).
Same read-out and setting: the figure for `CC(=O)OCC(=O)[C@@]12OC(C)(C)O[C@@H]1C[C@H]1[C@@H]3C[C@H](F)C4=CC(=O)C=C[C@]4(C)[C@@]3(F)[C@@H](O)C[C@@]12C` is -4.42% (inactive); for `C/C=C/c1ccc(OC)cc1` it is -9.38% (inactive).
Consider `NC(=O)C(=O)N/N=C/c1ccc([N+](=O)[O-])o1`, for which the “activity change, negative = inhibition” value was -13.6% (inactive).
Turning to `CC[N+](CC)(CCNC(=O)C(=O)NCC[N+](CC)(CC)Cc1ccccc1Cl)Cc1ccccc1Cl`, the Potency result was “inactive”.
As to `CCCCCCCCCCCCCCCC[N+](C)(C)CC`, the “activity change, negative = inhibition” value was -5.3% (inactive).
Still for that read-out and setting: the same measure for `C[C@@H]1C[C@H]2[C@@H]3CCC4=CC(=O)C=C[C@]4(C)[C@@]3(F)[C@@H](O)C[C@]2(C)[C@H]1C(=O)CO`: 37.4% (inactive); for `O=C(O)CNC(=O)c1ccccc1`: -19.3% (inactive).
For `C[C@]12C=CC(=O)C=C1[C@@H](F)C[C@@H]1[C@@H]2[C@@H](O)C[C@@]2(C)[C@H]1CC[C@]2(O)C(=O)CO`, the “activity change, negative = inhibition” value was 26.8% (inactive).
Turning to `C[C@]12C=CC(=O)C=C1CC[C@@H]1[C@@H]2[C@@H](O)C[C@@]2(C)[C@H]1CC[C@]2(O)C(=O)CO`, the “activity change, negative = inhibition” value is 27.4% (inactive).
As to `C#C[C@]1(OC(C)=O)CC[C@H]2[C@@H]3CCC4=C[C@@H](OC(C)=O)CC[C@@H]4[C@H]3CC[C@@]21C`, the “activity change, negative = inhibition” value was -0.752% (inactive).
Regarding `COc1ccc(CCN2CCC(Nc3nc4ccccc4n3Cc3ccc(F)cc3)CC2)cc1`, the “activity change, negative = inhibition” value is 318% (inactive).
`C[n+]1c2cc(N)ccc2cc2ccc(N)cc21` (tested in a mixture with another compound): the “activity change, negative = inhibition” value was 149% (inactive).
In the case of `COc1cc(-c2ccc(=O)[nH]n2)ccc1OC(F)F`, the Potency entry is “inactive”.
For the molecule `CCCCC(=O)O[C@]1(C(=O)CO)CC[C@H]2[C@@H]3CCC4=CC(=O)CC[C@]4(C)[C@H]3[C@@H](O)C[C@@]21C`, the “activity change, negative = inhibition” value is 1.02% (inactive).
Regarding `CCOc1ccc(Cc2nccc3cc(OCC)c(OCC)cc23)cc1OCC`, the “activity change, negative = inhibition” value was -19.2% (inactive).
Turning to `COc1ccc(/C=C/C(=O)c2ccc(OC)cc2OC)cc1`, the “activity change, negative = inhibition” value was -29.4% (inactive).
Regarding `CCN(CC)CCOc1ccc(C(O)(Cc2ccc(Cl)cc2)c2ccc(C)cc2)cc1` (stereo not given), the “activity change, negative = inhibition” value is -24.4% (inactive).
Regarding `CCCCC1=NC2(CCCC2)C(=O)N1Cc1ccc(-c2ccccc2-c2nn[nH]n2)cc1`, the Potency result was “inactive”.
Regarding `CCCCCCCCCCOCC(O)CN` (stereo not given), the “activity change, negative = inhibition” value was 25.2% (inactive).
On the same count and under the same terms, the figure for `Cc1ccc(C(=O)C(C)CN2CCCCC2)cc1` (stereo not given) is -13% (inactive).
Take `Clc1ccc2c(c1)CCc1cccnc1C2=C1CCNCC1`: the “activity change, negative = inhibition” value is 24% (inactive).
`CCCN1CCCC[C@H]1C(=O)Nc1c(C)cccc1C`: the “activity change, negative = inhibition” value was -5.65% (inactive).
On to `Oc1cc(O)c2c(c1)O[C@H](c1ccc(O)c(O)c1)[C@H](O)C2`, for which the “activity change, negative = inhibition” value was -28.4% (inactive).
Consider `C[C@]12CCC(=O)C=C1CC[C@H]1[C@@H]3CC[C@](O)(C(=O)CO)[C@@]3(C)C[C@H](O)[C@@]12F`, for which the “activity change, negative = inhibition” value is -2.93% (inactive).
On the same count and under the same terms, the same measure for `CCCCOc1ccc(OCCCN2CCOCC2)cc1`: -4.08% (inactive); for `COC(=O)CCc1ccc(OCC(O)CNC(C)C)cc1` (stereo not given): 39.7% (inactive).
